From PubChem BioAssay AID2676 (National Center for Advancing Translational Sciences (NCATS), 2010)
Hit rate of the full screen: of about 370,000 compounds, about 1,100 (0.3%) were called active. Not shown: some 1% with an inconclusive outcome. The call rests on the fitted dose curve; in most records, active means well fitted activation curve with a large enough effect; inconclusive means small, poorly fitted or top-dose-only effect; inactive means flat fitted curve, though single readings scatter. The sample as a whole holds a higher share of actives than the screen did.
Further: nearly all actives have a fitted effect of over 60% in size.
On the % scale 0 is the no-effect control and ±100 the full control effect; potency means the concentration at half of the fitted maximal effect.

The compounds below were run against Relaxin receptor 1 (Homo sapiens) (UniProt Q9HBX9) (assay: qHTS Assay for Agonists of the Relaxin Receptor RXFP1). Conditions: HEK293T-RXFP1 cAMP TR-FRET, 30 min; series mostly up to 57.5 µM; activation: at the top concentration.
Chain of Relaxin receptor 1 (Homo sapiens) (Q9HBX9 whole entry, looked up): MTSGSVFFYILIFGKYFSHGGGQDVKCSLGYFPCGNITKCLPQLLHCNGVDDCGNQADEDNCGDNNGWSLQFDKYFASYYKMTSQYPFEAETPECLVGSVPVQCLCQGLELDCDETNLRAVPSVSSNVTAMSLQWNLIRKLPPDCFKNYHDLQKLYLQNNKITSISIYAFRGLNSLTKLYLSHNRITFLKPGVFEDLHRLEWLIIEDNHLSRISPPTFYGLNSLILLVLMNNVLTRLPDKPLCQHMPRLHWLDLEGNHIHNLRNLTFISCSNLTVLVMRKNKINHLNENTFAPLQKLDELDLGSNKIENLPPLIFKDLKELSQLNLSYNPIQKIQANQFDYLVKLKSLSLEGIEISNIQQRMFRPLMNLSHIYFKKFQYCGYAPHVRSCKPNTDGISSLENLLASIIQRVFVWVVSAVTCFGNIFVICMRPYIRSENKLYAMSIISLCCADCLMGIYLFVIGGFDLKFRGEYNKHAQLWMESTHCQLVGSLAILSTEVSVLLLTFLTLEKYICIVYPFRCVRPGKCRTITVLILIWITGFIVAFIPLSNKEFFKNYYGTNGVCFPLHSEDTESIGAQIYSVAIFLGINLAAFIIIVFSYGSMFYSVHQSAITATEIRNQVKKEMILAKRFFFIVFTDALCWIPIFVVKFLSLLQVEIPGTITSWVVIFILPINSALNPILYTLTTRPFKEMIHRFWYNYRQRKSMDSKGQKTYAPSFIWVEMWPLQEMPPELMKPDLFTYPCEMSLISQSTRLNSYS
Text: NIH Chemical Genomics Center [NCGC] NIH Molecular Libraries Probe Production Centers Network [MLPCN] MLPCN Grant: R03 MH085705-01A1 Assay Submitter (PI): Alexander Agoulnik NCGC Assay Overview: The relaxin hormone is involved in the variety of biological functions in normal tissues and diseases. The role of relaxin is well-established in female reproduction and parturition, mammary gland and endometrial development, maintenance of myometrial quiescence during pregnancy. Relaxin signaling through its G protein-coupled receptor (GPCR) RXFP1 results in ECM remodeling through regulation of collagen deposition, cell invasiveness, proliferation and overall tissue homeostasis. […] Recombinant human relaxin (rhRlx) is currently being tested in clinical trials as a protective agent in congestive heart failure, in treating severe preeclampsia, and as an anti-fibrotic agent in systemic sclerosis. Upon relaxin binding RXFP1 activation leads to the activation of adenylate cyclase (AC) via Gs. cAMP will activate PKA, which phosphorylates many signaling proteins. Thus, detection of cAMP increase is an easy and reliable indication of relaxin receptor activation. To screen for agonists of the relaxin receptor, a HEK293T cell line stably transfected with RXFP1 was used. RXFP1 activation was assayed by changes in cAMP levels as detected with a time-resolved fluorescence energy transfer (TR-FRET) cAMP detection kit.
NCGC Assay Protocol Summary: This is a cell-based assay for cAMP second messenger response to screen for agonists of the RXFP1 receptor. The assay was conducted in the presence of a PDE4 inhibitor (Ro 20174). The cells were lysed and the cAMP levels were measured with a TR-FRET cAMP kit. Presence of cAMP in the cell lysate disrupts binding between the cryptate-labeled anti-cAMP and d2-labeled cAMP pair, leading to a decrease in the TR-FRET signal. Data were normalized to the controls for basal activity (buffer only) and 100% activity (29 nM porcine relaxin). The EC50 values were determined from concentration-response data modeled with the standard Hill equation 1536-well assay protocol for the HEK293 RXFP1 cAMP assay: (1) Add 3 ul HEK293 RXFP1 cell culture. 2000 cells/well in DMEM/F12, 10% FBS, 1x Pen/Strep (dispensed offline with MultiDrop Combi). (2) Incubate 16-24 hr at 37C, 5% CO2. (3) Add 1 ul 400uM Ro20174 in DPBS, 0.05% BSA, 0.005% Tween 20. (3) Add 23 nl compounds in DMSO solution. Final concentration was 0.5 - 58 uM. (4) Incubate 30 min at 37C, 5% CO2. (5) Add 1 ul cAMP-d2 in lysis buffer (HTRF cAMP HiRange kit, CisBio). (6) Add 1 ul anti-cAMP antibody-cryptate in lysis buffer (HTRF cAMP HiRange kit, CisBio). (7) Incubate 30 min at room temperature. (6) Detect the assay plate in a ViewLux plate reader (PerkinElmer) with Ex=320 nm, Em1=615 nm and Em2=665 nm. Keywords: relaxin, RXFP1, RXFP2, G-protein coupled receptor, cAMP, agonist, high throughput screening, MLSMR, MLSCN, NIH Roadmap, qHTS and NCGC
`COc1ccc2oc(-c3ccc(C)c(NC(=O)c4sc5ccccc5c4Cl)c3)nc2c1` was tested, and the “activation” value was 2.29% (inactive). In the case of `COc1cccc(C2C(C(=O)Nc3ccc(C)cc3C)=C(C)Nc3c(C(=O)Nc4ccccc4)cnn32)c1` (centres undefined), the “activation” value is reported as -1.61% (inactive). For `CC1=C(c2ccc(F)cc2)S(=O)(=O)N=C1N1CCC(C(=O)NCCc2ccccc2C)CC1`, the “activation” value was 2.67% (inactive). In the case of `COc1ccc(-c2nc3c(c(SCC(=O)Nc4ccc(C(=O)O)cc4)n2)Cc2ccccc2O3)cc1`, the “activation” value is reported as 21.7% (inactive). With `COc1cccc(-n2c(=O)c3c(C)c(C(=O)N(C)C)sc3n(Cc3cccc(C)c3)c2=O)c1` the “activation” value was 2.04% (inactive). `Cc1c(-c2nsc(NC(=O)c3cccc(Cl)c3)n2)nnn1-c1ccccc1C(F)(F)F` was tested, and the “activation” value was -0.886% (inactive). In the case of `CN(CC(=O)Nc1ccc(F)c(F)c1F)C(=O)Cn1cnc2c1c(=O)n(C)c(=O)n2C`, the “activation” value is reported as 9.55% (inactive). For `COc1ccc(-n2c(SCC(N)=O)nc3c(oc4ccccc43)c2=O)cc1`, the “activation” value was 0.504% (inactive). For `COc1ccc2c(c1)CCc1c(C(=O)Nc3cc(C)ccc3O)noc1-2`, the “activation” value was -4.18% (inactive). `COc1cccc(CNC(=O)Cn2c(=O)c3cccn3c3ccc(F)cc32)c1OC` was tested, and the “activation” value was 2.2% (inactive). In the case of `Cc1cccc(NC(c2cccc(F)c2)c2ccc3ccc(C)nc3c2O)n1` (centres undefined), the “activation” value is reported as 1.58% (inactive). With `O=C(c1ccc(C(F)(F)F)cc1)N1CCC(c2nc(-c3ccc(S(=O)(=O)N4CCCC4)cc3)no2)CC1` the “activation” value was -4.31% (inactive). `Cc1ccc(-c2nn(CCC(=O)Nc3ccc(OC(F)(F)F)cc3)c(=O)c3ccccc23)cc1` was tested, and the “activation” value was 6.25% (inactive). For `CCCCOc1ccc(CNC(=O)c2ccc3c(c2)N(C)C(=O)C2CCCCN32)cc1` (centres undefined), the “activation” value was -0.99% (inactive). With `O=C(c1ccc2c(c1)N(Cc1ccccc1)C(=O)c1ccccc1S2(=O)=O)N1CCC(Cc2ccccc2)CC1` the “activation” value was 0.856% (inactive). In the case of `CCCCN1C(=O)c2[nH]nc(-c3ccccc3O)c2C1c1cccc(OCc2ccccc2)c1` (centres undefined), the “activation” value is reported as 1.42% (inactive). With `COc1ccc(S(=O)(=O)N2CCOCC2)cc1NC(=O)Cc1c(F)cccc1Cl` the “activation” value was -0.855% (inactive). With `Cc1ccccc1NC(=O)c1cc2c([nH]c1=O)CC(C)(C)CC2=O` the “activation” value was 19% (inactive). With `Cc1cccc2nc(CSc3nc4[nH]ncc4c(=O)n3-c3cccc(Cl)c3)cc(=O)n12` the “activation” value was 0.541% (inactive). For `COc1ccc(Cn2ccnc2SCC(=O)NCc2ccco2)cc1`, the “activation” value was 2.97% (inactive). `COc1cccc(C(=O)N(Cc2cccc(Cl)c2)Cc2ccco2)c1` was tested, and the “activation” value was 1.03% (inactive). In the case of `CC(C)(C)c1ccc(OCC(=O)N2CCC(c3nc4ccccc4s3)CC2)cc1`, the “activation” value is reported as -0.849% (inactive). In the case of `COC(=O)c1ccccc1NC(=O)c1ccc(COc2ccccc2Cl)o1`, the “activation” value is reported as 2.52% (inactive). For `CCOc1cccc(CC(=O)N2CCc3c([nH]c4ccccc34)C2c2ccc(OC)cc2)c1OCC` (centres undefined), the “activation” value was 4.11% (inactive). `COC(=O)c1ccccc1NC(=O)C(Cc1ccccc1)N1Cc2ccccc2C1=O` (centres undefined) was tested, and the “activation” value was 4.06% (inactive). `CCC(Sc1nc2n[nH]c(C)c2c(=N)n1-c1ccccc1Cl)C(=O)N(CC)CC` (centres undefined) was tested, and the “activation” value was 3.81% (inactive). With `CCOc1ccc2oc(=O)cc(CN3CCN(C(=O)c4ccc(F)cc4)CC3)c2c1` the “activation” value was 1.02% (inactive). In the case of `Cc1ccc2nc3c(cc(C(=O)NC4CCCCC4)c(=N)n3C(C)C)c(=O)n2c1`, the “activation” value is reported as 5.26% (inactive). With `O=C(Cn1c(=O)n(-c2ccc(F)cc2)c(=O)c2sccc21)Nc1cccc(C(F)(F)F)c1` the “activation” value was 0.102% (inactive). `C=Cc1ccc(Cn2c(C(=O)O)c(CNC3CCCC3)c3ccc(C)cc32)cc1` was tested, and the “activation” value was 0.0544% (inactive). In the case of `COc1ccc(S(=O)(=O)N2CCOCC2)cc1NC(=O)CSc1ncnc2ccccc12`, the Potency is reported as 15.8 µM (active). In the case of `Cn1c(=O)c2c(ncn2CC(=O)N/N=C/c2cn[nH]c2-c2ccc(F)cc2)n(C)c1=O`, the Potency is reported as 14.1 µM (active). In the case of `CC1=C(C(=O)N2CCN(c3cccc(C(F)(F)F)c3)CC2)C2(CCCCC2)OC1=O`, the “activation” value is reported as -0.574% (inactive). With `Cc1cc(C)cc(NC(=O)Cn2nc(N3CCN(c4ccccc4)CC3)ccc2=O)c1` the “activation” value was 0.0868% (inactive). In the case of `COc1ccc(C)cc1N(C)C(=O)c1c(C)oc2ncnc(N3CCOCC3)c12`, the “activation” value is reported as -3.68% (inactive). For `Cc1nn(Cc2ccc(F)cc2)c(C)c1NC(=O)c1cc(CC(C)C)on1`, the “activation” value was -1.08% (inactive). For `CCOc1ccc(C(=O)Nc2ccc3nc4c(c(Nc5ccccc5OC)c3c2)CCCC4)cc1`, the “activation” value was -0.31% (inactive). `O=C(NC1CC(=O)N(c2ccc(F)cc2)C1)c1ccc(S(=O)(=O)N2CCCC2)cc1` (centres undefined) was tested, and the “activation” value was 1.57% (inactive). For `CCOc1ccccc1NC(=O)Cn1c(=O)n(Cc2ccccc2)c(=O)c2c(C)c(C(=O)N(C)C)sc21`, the “activation” value was 2.17% (inactive). For `Cc1ccc(Cl)cc1N(C)C(=O)C1CCCN(c2ncnc3onc(-c4ccc(F)cc4)c23)C1` (centres undefined), the “activation” value was 0.553% (inactive). With `CC(C)(C)c1ccc(C(=O)NCC(c2ccco2)S(=O)(=O)c2ccc(F)cc2)cc1` (centres undefined) the “activation” value was 1.03% (inactive). In the case of `COc1ccc(N2CCN(C3=NS(=O)(=O)C(c4cccc(Br)c4)=C3C)CC2)cc1`, the “activation” value is reported as -0.541% (inactive). With `O=C(NCCCc1ccccc1)c1ccc2c(c1)sc1nc(-c3ccc(F)cc3)cn12` the “activation” value was -1.38% (inactive). For `CCN(C(=O)c1sc2cc(OC)ccc2c1Cl)c1ccccc1`, the “activation” value was 1.04% (inactive). `CCCCN1CC(c2nc3ccccc3n2CCCCOc2ccc(C)cc2C)CC1=O` (centres undefined) was tested, and the “activation” value was -4.27% (inactive). `O=C(NCCc1ccccc1)c1cnc2sc(N3CCCC3)nn2c1=O` was tested, and the “activation” value was 8.9% (inactive). In the case of `O=C(Nc1ccc(Br)cc1)c1cc2nc(-c3ccccc3)cc(-c3ccccc3)n2n1`, the “activation” value is reported as 3.76% (inactive). In the case of `COc1cc(Cl)c(NC(=O)C(NS(=O)(=O)c2cccs2)C(C)C)c(OC)c1` (centres undefined), the “activation” value is reported as -2.63% (inactive). In the case of `CCCNc1ncnc2c1c(-c1ccccc1)cn2-c1ccc(OCC)cc1`, the “activation” value is reported as 4.06% (inactive). For `O=C(CCn1c(=O)c2sccc2n(Cc2ccc(F)cc2)c1=O)NCc1ccc2c(c1)OCO2`, the “activation” value was 13.4% (inactive). For `CCOc1ccc(CCNC(=O)CN(c2ccc(C)cc2)S(=O)(=O)N(C)C)cc1OCC`, the “activation” value was 2% (inactive). `CC(C)(C)OC(=O)N1CCC(c2c(C(=O)N3CCN(c4cccc(Cl)c4)CC3)cnn2-c2cccc(Cl)c2)CC1` was tested, and the “activation” value was 2.09% (inactive). In the case of `CCOC(=O)c1c(NC(=O)COc2cc(C)ccc2C(C)C)sc(C)c1C`, the “activation” value is reported as 2.49% (inactive). `O=C(COc1ccc(Cl)cc1)Nc1ccccc1OCc1cc(=O)n2ccccc2n1` was tested, and the “activation” value was 6.2% (inactive). In the case of `COc1ccc(S(=O)(=O)N2CCOCC2)cc1NC(=O)CSc1cc(C)ccc1C`, the “activation” value is reported as -2% (inactive). With `COc1ccccc1-c1nnc(SCC(N)=O)o1` the “activation” value was 11.1% (inactive). `Cc1cnc(NC(=O)Cn2cnc3c2c(=O)n(C)c(=O)n3C)s1` was tested, and the “activation” value was 15.8% (inactive). In the case of `COc1ccc(S(=O)(=O)Nc2cc3c(C(=O)OC(C)C)c(C)oc3c3ccccc23)cc1`, the “activation” value is reported as 1.2% (inactive). `Cc1ccccc1NC(=O)Cn1c(=O)n(CCCCC(=O)NCc2ccccc2Cl)c(=O)c2ccccc21` was tested, and the “activation” value was -0.36% (inactive).
